Each sequence was assayed against T1, ETS1 (UniProt P14921) (assay: TF binding intensity (PBM fluorescence), negative control probe (arbitrary fluorescence units); higher = stronger binding).
T1 sequence: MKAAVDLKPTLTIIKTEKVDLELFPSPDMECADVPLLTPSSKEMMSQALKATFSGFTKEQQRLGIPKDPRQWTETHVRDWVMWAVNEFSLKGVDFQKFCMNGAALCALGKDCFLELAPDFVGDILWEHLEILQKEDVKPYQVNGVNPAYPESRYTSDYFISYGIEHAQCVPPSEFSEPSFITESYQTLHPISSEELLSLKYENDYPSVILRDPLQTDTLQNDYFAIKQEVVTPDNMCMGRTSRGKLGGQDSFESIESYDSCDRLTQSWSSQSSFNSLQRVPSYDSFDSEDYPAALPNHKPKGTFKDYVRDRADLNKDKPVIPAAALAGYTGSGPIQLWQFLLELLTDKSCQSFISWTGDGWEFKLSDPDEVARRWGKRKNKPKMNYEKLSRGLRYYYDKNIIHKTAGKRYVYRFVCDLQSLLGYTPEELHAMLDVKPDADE
Procedure: (§1)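 gcPBM negative-control 36-bp genomic probes lacking TF binding sites. Each was incubated with recombinant human ETS1 or RUNX1 alone and detected by antibody fluorescence. Values are medians over replicate spots (4 spots for the ETS1-RUNX1 arrays, 3 for the ETS1-ETS1 array). The probes sit in constant array flanks that are not printed.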
For “AGACTGCATACTTATAAAGTGGAGTATGCAGATAAT (protein concentration 10 nM)”, the TF binding intensity was 119.
“ACTGGCTAAGGTCTCTCCTGACCTGATTCCATTCTT (protein concentration 10 nM)” gave a TF binding intensity of 97.3.
For “GGGGCCTCGAAGGTCCTCCTGGACTGCAAGAGAGGA (protein concentration 10 nM)”, the TF binding intensity was 131.

Each sequence was assayed against RUNX1 (UniProt Q01196) in the same assay as above.
RUNX1, sequence (Q01196 whole entry): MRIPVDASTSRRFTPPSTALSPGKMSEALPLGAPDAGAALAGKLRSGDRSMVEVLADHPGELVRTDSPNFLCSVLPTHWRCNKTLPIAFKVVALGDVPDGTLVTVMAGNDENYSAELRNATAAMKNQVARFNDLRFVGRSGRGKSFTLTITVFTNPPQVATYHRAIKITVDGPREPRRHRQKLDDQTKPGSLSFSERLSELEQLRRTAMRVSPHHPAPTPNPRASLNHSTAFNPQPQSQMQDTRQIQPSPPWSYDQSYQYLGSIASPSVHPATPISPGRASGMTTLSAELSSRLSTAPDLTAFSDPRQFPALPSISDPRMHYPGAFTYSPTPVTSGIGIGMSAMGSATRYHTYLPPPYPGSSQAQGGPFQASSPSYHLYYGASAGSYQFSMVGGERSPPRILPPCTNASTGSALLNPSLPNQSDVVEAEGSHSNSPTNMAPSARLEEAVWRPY
Procedure: as §1
In the case of “CTCACCAGTCACCCCAGGAAACTCTGCCCCTTTACA (protein concentration 2 nM)”, the TF binding intensity is reported as 950.
“GCGTACACCTGCCGCCGGAAGAAGAGCGACGGTCGC (protein concentration 2 nM)” was tested, and the TF binding intensity was 909.
Work on “GAAAAACAGACAGACAGGAAGAGAGAGAGACAGACA (protein concentration 2 nM)” yielded a TF binding intensity of 903.
“GACGAGCCCGGTGGCAGGAAGTGACAGTGAGAAACT (protein concentration 2 nM)” showed a TF binding intensity of 965.
“ATGTGTGTGTTTTTCCTTCCGGTTGCTGTGAGGTGA (protein concentration 2 nM)” was tested, and the TF binding intensity was 919.
Sequence “CAGGCTCGACACGGGCGGAACAAACGGGCTCCACTA (protein concentration 2 nM)” has a TF binding intensity of 769.
“GCACACAAGGCAGTGTTTCCGGGACAGAGGGTGGGC (protein concentration 2 nM)” showed a TF binding intensity of 937.
“TGAAAAAGGGGAGGGCGGAAGTGACGAGCCGTAGCC (protein concentration 2 nM)” was tested, and the TF binding intensity was 891.
“GTCCCGCCTTCTCCGCTTCCGCCACCTCCTACTTAG (protein concentration 2 nM)” showed a TF binding intensity of 1160.
Sequence “CCTTTGAAAGAAAAAAGGAAGTGTTTGGACGACAGC (protein concentration 2 nM)” has a TF binding intensity of 1150.
